Unmarked numbers belong to inactive results. Inconclusive results are not listed. Where a call stands in place of a potency, no number is given. Calls of active or inactive are those of the source. Unless noted, calls come from the whole dose curve; as a rule, active = well fitted curve in the direction sought with a large enough effect; inconclusive = small, poorly fitted or top-dose-only effect, or another doubt; inactive = no such curve, though single readings can be large; an effect the other way counts as inactive or inconclusive.
Tests used:
[1] = target: Glucocorticoid receptor (Homo sapiens) (UniProt P04150); test: GR-GFP Redistribution (AID 450;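 active = compounds whose dose series gives a full or clear partial fitted curve of increased nuclear translocation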; note: potency is the fitted concentration of half-maximal effect); conditions: U2OS GR-GFP nuclear translocation, laser cytometry, 2 h
[2] = target: Glucocorticoid receptor (Homo sapiens) (UniProt P04150); test: GR-EFC Redistribution (AID 451; calls by dose curve; note: potency is the fitted concentration of half-maximal effect); conditions: CHO-K1 GR-EFC translocation, beta-gal luminescence, 2 h
How it was run: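 CHO-K1 cells stably expressing nuclear-localized β-gal enzyme acceptor and GR fused C-terminally to the enzyme donor fragment; ligand-driven nuclear translocation restores β-gal by complementation. Compounds titrated up to 46 uM final, 2 h at 37 °C; luminescence read.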

[3] = target: Mitogen-activated protein kinase 10 (Mus musculus) (UniProt Q61831); test: JNK3 AlphaScreen Assay (AID 530; active = well fitted curve in either direction with a large enough effect, not every such curve was filed as active;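 note: kinase came from lysate of stimulated human HepG2 cells; signal reports phosphorylation of biotinylated GST-cJun 1-79 at Ser73 with 10 µM ATP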); conditions: JNK3 lysate, c-Jun phosphorylation; series mostly up to 57.1 µM
How it was run: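 Biotinylated GST-cJun(1-79) served as substrate for JNK3 in HepG2 lysates stimulated with IL-1beta and TNF-alpha. ATP was 10 uM final, pH 7.6. Ser73 phosphorylation was quantified by AlphaScreen (680 nm excitation).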

[4] = target: Cytochrome P450 2D6 (Homo sapiens) (UniProt P10635); test: qHTS Assay for Inhibitors and Substrates of Cytochrome P450 2D6 (AID 891); conditions: recombinant CYP2D6, luciferin-ME EGE luminescence; series mostly up to 57.1 µM; note: potency is the fitted concentration of half-maximal effect; nearly all actives have a fitted effect of over 60% in size
How it was run: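 Luminescent read-out of luciferin formed by 5 nM human CYP2D6 demethylating 30 uM Luciferin-ME EGE (Km level) over 60 min at room temperature after NADPH regeneration addition. Data normalized to full inhibition by 1.43 uM quinidine.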

[5] = target: Ubiquitin carboxyl-terminal hydrolase 1 (Homo sapiens) (UniProt O94782); test: Inhibitors of USP1/UAF1: Pilot qHTS (AID 504865); conditions: purified USP1/UAF1, Ub-rhodamine cleavage fluorescence; series mostly up to 114 µM;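 note: rhodamine fluorescence freed from ubiquitin-rhodamine substrate followed over time; top concentration of the series differs between compounds; nearly all actives have a fitted effect of over 35% in size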
How it was run: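 1nM USP1/UAF1 + cpd, 15 min RT; start w/ Ub-Rho 150nM final; kinetic FL 480/540 nm, 6 reads q60 s. Buffer 50mM HEPES pH 7.8, 0.5mM EDTA, 1mM TCEP, 0.01% Tween-20, 0.1 mg/ml BSA.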

[6] = target: DNA dC->dU-editing enzyme APOBEC-3G (Homo sapiens) (UniProt Q9HC16); test: qHTS for inhibitors of Vif-A3G interactions: Validation (AID 588379); conditions: Vif-A3G protein interaction assay; series mostly up to 46.1 µM
How it was run: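 Yellow fluorescence (Ex 488, Em 500-530) of Vif-coexpressing HeLa A3G-eYFP cells, scanned by Acumen cytometer, reports blocked A3G degradation. Cells plated at 700/well overnight at 37 deg C before compound addition, then a further overnight compound incubation at 37 deg C.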

[7] = tested on: Zika virus NS2B-NS3 protease; test: Primary screen GU AMC qHTS for Zika virus inhibitors (AID 1347154); conditions: Zika NS2B-NS3 unlinked protease, AMC fluorogenic substrate; series mostly up to 54.1 µM; note: nearly all actives have a fitted effect of over 70% in size
How it was run: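 Unlinked Zika NS2B hydrophilic domain/NS3 protease domain noncovalent complex (25 nM final) in 10 mM Tris-HCl pH 8.0, 0.01% Tween 20, with AMC peptide substrate. Fluorescence (ex 340, em 450 nm) change over 15 min, room temperature; percent inhibition fitted to 4-parameter Hill equation.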

[8] = Confirmatory screen GU Rhodamine qHTS for Zika virus inhibitors qHTS (AID 1347157); conditions: purified enzyme assay, Rhodamine110 substrate fluorescence, 15 min; series mostly up to 114 µM; note: nearly all actives have a fitted effect of over 70% in size
How it was run: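 Percent inhibition derives from the 15-min fluorescence change (ex 480, em 540 nm), normalized to no-enzyme and no-inhibitor wells. Reactions contained 25 nM NS2B-NS3 complex and 1.5 microM substrate in 10 mM Tris-HCl pH 8.0.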

[9] = target: Cytochrome P450 3A4 (Homo sapiens) (UniProt P08684); test: qHTS Assay for Inhibitors and Substrates of Cytochrome P450 3A4 (AID 884); conditions: recombinant CYP3A4, Luciferin-PPXE luminescence; series mostly up to 57.1 µM; note: nearly all actives have a fitted effect of over 50% in size; note: potency is the fitted concentration of half-maximal effect
How it was run: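 Luminescent readout of luciferin produced by CYP3A4 (20 nM) dealkylation of Luciferin-PPXE, 25 uM (its KM). NADPH-driven reaction ran 60 min at RT after 10 min compound preincubation; data scaled to 57 uM ketoconazole as 100% inhibition.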

[10] = target: Cytochrome P450 3A4 (Homo sapiens) (UniProt P08684); test: qHTS Assay for Activators of Cytochrome P450 3A4 (AID 885); conditions: recombinant CYP3A4, Luciferin-PPXE luminescence, 60 min; series mostly up to 57.1 µM; note: nearly all actives have a fitted effect of over 65% in size; note: potency is the fitted concentration of half-maximal effect
How it was run: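 CYP3A4 activity: Luciferin-PPXE O-dealkylation, 25uM substrate, 200mM KPO4, RT throughout. Read-out is luciferase luminescence; higher values reflect activation.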

[11] = target: Cytochrome P450 1A2 (Homo sapiens) (UniProt P05177); test: p450-cyp1a2 (AID 410; calls by dose curve; note: potency is the fitted concentration of half-maximal effect); conditions: recombinant CYP1A2, luciferin-ME demethylation, luminescence; series mostly up to 57 µM
How it was run: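 20nM CYP1A2, 100uM Luciferin-ME (=Km), 100mM KPO4; cpd 10 min RT; +NADPH regen, 60 min RT; stop/detect 20 min; luminescence. Normalized to furafylline 57 uM = full inhibition.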

Chain of Glucocorticoid receptor (Homo sapiens) (P04150 whole entry, looked up, the tested form may be a part): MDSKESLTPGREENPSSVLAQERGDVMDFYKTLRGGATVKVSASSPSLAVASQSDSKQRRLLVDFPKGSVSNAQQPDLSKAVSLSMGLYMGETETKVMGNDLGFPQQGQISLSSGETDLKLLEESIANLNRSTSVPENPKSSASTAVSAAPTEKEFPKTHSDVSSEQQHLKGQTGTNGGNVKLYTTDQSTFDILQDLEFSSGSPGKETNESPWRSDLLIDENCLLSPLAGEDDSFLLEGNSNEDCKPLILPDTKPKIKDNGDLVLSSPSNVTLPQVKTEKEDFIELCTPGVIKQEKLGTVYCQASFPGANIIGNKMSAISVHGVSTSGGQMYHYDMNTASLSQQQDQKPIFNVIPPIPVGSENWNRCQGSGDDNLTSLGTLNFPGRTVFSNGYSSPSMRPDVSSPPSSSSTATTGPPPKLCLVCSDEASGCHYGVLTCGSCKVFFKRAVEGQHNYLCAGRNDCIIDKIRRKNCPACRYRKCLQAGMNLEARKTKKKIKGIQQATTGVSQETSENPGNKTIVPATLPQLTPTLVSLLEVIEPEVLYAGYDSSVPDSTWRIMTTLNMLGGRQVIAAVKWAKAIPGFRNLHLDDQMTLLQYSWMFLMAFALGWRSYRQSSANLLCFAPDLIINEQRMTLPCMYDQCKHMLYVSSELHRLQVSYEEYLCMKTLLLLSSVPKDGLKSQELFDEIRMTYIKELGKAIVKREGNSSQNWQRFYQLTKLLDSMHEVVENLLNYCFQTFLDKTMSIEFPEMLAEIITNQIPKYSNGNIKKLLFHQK
Chain of Ubiquitin carboxyl-terminal hydrolase 1 (Homo sapiens) (O94782 whole entry, looked up): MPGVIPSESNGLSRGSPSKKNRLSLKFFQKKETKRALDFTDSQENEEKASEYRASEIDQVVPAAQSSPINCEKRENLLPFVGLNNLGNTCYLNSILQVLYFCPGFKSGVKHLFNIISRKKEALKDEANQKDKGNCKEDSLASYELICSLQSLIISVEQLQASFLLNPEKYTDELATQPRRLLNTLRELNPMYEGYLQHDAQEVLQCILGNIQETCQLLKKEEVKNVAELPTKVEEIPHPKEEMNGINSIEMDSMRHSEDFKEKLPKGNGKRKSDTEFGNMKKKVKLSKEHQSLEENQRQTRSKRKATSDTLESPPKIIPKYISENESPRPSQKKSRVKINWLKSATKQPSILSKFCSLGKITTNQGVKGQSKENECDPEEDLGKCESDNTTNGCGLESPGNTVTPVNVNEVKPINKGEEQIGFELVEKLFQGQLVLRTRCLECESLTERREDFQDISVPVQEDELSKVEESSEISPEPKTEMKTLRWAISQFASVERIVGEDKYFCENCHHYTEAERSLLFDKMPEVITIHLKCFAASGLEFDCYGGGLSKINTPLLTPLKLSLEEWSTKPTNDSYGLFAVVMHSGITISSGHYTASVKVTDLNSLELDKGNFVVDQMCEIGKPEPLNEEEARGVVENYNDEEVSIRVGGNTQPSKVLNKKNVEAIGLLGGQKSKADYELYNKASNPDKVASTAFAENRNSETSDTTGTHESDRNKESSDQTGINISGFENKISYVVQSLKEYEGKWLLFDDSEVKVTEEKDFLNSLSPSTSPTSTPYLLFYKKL
Chain of DNA dC->dU-editing enzyme APOBEC-3G (Homo sapiens) (Q9HC16 whole entry, looked up): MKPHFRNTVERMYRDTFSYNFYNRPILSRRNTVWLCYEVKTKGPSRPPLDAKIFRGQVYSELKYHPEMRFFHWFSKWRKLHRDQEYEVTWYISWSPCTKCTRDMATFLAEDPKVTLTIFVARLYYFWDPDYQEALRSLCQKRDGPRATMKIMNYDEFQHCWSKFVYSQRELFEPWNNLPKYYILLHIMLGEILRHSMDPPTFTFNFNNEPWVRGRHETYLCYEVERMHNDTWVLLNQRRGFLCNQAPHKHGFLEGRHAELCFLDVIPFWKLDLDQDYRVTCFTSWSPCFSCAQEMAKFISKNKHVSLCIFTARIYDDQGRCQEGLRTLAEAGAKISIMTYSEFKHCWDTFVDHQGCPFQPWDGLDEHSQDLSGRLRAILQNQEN
Chain of Cytochrome P450 3A4 (Homo sapiens) (P08684 whole entry, looked up): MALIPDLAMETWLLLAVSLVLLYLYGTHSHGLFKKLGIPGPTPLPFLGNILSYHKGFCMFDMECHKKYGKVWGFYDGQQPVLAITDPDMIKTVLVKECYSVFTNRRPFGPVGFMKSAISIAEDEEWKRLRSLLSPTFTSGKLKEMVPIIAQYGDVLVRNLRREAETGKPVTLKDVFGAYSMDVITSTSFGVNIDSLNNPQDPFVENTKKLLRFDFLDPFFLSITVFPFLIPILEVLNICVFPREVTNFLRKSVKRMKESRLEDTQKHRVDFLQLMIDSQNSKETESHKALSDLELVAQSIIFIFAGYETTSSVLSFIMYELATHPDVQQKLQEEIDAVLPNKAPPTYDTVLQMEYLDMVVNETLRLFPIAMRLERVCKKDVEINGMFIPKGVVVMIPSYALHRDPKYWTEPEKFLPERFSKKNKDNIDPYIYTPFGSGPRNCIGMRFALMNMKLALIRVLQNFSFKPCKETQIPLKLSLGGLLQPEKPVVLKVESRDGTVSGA
Chain of Cytochrome P450 2D6 (Homo sapiens) (P10635 whole entry, looked up): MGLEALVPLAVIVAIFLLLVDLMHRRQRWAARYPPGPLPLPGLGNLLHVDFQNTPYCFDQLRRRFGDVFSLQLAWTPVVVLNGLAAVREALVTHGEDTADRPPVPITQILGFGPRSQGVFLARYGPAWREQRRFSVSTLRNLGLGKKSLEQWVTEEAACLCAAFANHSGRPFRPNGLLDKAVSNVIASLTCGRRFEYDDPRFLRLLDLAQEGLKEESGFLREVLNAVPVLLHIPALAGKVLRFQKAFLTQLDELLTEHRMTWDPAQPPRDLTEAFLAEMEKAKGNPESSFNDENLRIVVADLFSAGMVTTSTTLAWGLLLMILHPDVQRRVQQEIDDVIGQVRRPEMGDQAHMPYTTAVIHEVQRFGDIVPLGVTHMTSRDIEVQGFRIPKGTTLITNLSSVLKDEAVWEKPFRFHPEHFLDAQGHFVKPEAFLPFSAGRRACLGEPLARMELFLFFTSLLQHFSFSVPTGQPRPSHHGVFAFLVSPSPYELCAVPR
Chain of Cytochrome P450 1A2 (Homo sapiens) (P05177 whole entry, looked up): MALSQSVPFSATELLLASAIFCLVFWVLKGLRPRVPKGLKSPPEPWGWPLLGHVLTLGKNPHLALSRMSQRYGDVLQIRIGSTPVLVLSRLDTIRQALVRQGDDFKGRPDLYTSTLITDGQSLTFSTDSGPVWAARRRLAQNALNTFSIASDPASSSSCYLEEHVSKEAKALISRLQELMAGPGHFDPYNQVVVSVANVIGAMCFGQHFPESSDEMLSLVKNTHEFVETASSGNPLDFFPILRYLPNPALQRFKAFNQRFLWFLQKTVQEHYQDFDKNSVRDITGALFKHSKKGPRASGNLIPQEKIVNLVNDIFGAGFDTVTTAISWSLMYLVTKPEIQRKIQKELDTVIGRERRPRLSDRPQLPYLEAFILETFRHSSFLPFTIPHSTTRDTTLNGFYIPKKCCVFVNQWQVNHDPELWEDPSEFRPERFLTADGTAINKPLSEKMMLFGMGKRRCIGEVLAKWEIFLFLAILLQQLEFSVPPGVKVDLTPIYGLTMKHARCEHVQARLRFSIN

Which results are given for `CNc1ncnc2c1ncn2[C@H]1C[C@H](OP(=O)(O)O)[C@H](COP(=O)(O)O)O1`?
Potency [1]: > 46 µM; Potency [2]: > 46 µM; Potency [3]: inactive; Potency [4]: 5.01 µM (active); Potency [5]: inactive; Potency [6]: inactive; Potency [7]: inactive

With `Cc1ccc(NC(=O)CSc2ncccc2C(=O)Oc2ccccc2Cl)cc1Cl` as the compound, how does the Potency [8] read?
Its Potency is “inactive”.

What does the source list for `c1cc2c3c(c1)c1c(n3CCNC2)CCCC1`?
Potency [1]: > 46 µM; Potency [2]: > 46 µM; Potency [6]: inactive; Potency [7]: inactive

With `Cc1cccc(CCN2CCC(C(=O)c3ccc(NS(C)(=O)=O)cc3)CC2)n1` as the compound, how does the Potency [5] read?
The Potency was “inactive”.

And the Potency [6]?
The Potency was “inactive”.

What about the Potency [7] of the same compound?
The Potency was “inactive”.

For `Cc1c(C2CCN(CCc3ccccc3)CC2)noc1-c1ccc(Cl)cc1`, which Potency [1] is on record?
Its Potency is over 46 µM.

And the Potency [2]?
The Potency was over 46 µM.

What about the Potency [3] of the same compound?
The Potency was “inactive”.

And the Potency [9]?
The Potency was “inactive”.

And the Potency [10]?
Its Potency is 15.8 µM (active).

And the Potency [5]?
Its Potency is “inactive”.

What about the Potency [6] of the same compound?
The Potency was “inactive”.

And the Potency [7]?
Its Potency is “inactive”.

Which results are given for `CCCCCCCCC(=O)NCc1cc(OC)c(O)cc1I`?
Potency [11]: 12.6 µM (active); Potency [1]: > 46 µM; Potency [2]: > 46 µM; Potency [3]: inactive; Potency [9]: 3.16 µM (active); Potency [10]: inactive; Potency [4]: 7.94 µM (active); Potency [6]: inactive; Potency [7]: inactive
